The nature of assay [1]: viability loss in pontine glioma line – cell-based, SU-DIPG-XXV, MIPE5.0, CellTiter-Glo, qHTS, dose response (AID 1347065; cut-off not given, nearly all actives have AC50 up to about 26 µM;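 note: cells exposed to compound for 48 hours before ATP readout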). The conditions noted are these: CellTiter-Glo ATP luminescence. For orientation: In ATP-based viability assays light output follows the ATP content of the culture.
A short description of assay [2]: SU-DIPG-VI glioma cell viability, MIPE4.0 library, CellTiter-Glo luminescence, qHTS (AID 1347066; cut-off not given, nearly all actives have AC50 up to about 30 µM;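 note: cells exposed to compound for 48 hours before readout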). The conditions noted are these: CellTiter-Glo ATP luminescence.
The nature of assay [3]: JHH-DIPG-1 glioma cell viability, MIPE5.0 library, CellTiter-Glo luminescence, qHTS (AID 1347067; cut-off not given, nearly all actives have AC50 up to about 26 µM;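 note: cells exposed to compound for 48 hours before readout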). The conditions noted are these: JHH-DIPG-1 glioma viability, CellTiter-Glo ATP luminescence.
Assay [4] in a line: sensitizers of A549 cells to miR-34 induction, primary screen, imaging, A549 dox-inducible miR-34, nuclei and caspase counts (AID 1347080;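 active = compounds whose cell count with miR-34 switched on is under 0.7 times the count with it off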). Particulars: A549 miR-34 inducible, Hoechst nuclei count, 48 h.
A short description of assay [5]: survival rescue of mitochondrial mutant cells in low glucose, primary screen, MELAS cybrids, Rieske KO mouse fibroblasts, CellTiter-Glo (AID 1508586;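 active = mean z-score across replicates of 1.96 or higher in either the MELAS or the Rieske mutant cell line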;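 note: z relative to plate mean and SD of compound and empty wells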).
In assay [6] the target is Mitogen-activated protein kinase 7 (Homo sapiens) (UniProt Q13164). In words: ERK5 transactivation activators in reporter cells, primary screen, cell-based, HTS (AID 1508626;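 active = luciferase signal above three times the same-plate solvent-only control wells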;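 note: luciferase driven by Gal4-ERK5 fusion binding five Gal4 sites before minimal TATA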). Particulars: HeLa Gal4-ERK5 transactivation, 18 h, at 5 µM, stronger effect = higher value.
The nature of assay [7]: SU-DIPG-XXV glioma cell viability, MIPE5.0 library, qHTS (AID 1347068; cut-off not given, nearly all actives have IC50 up to about 30 µM). (In qHTS, concentration-response curves come from the screen itself.)
For assay [8], the target named is NAD(+) hydrolase SARM1 (Homo sapiens) (UniProt Q6SZW1). In words: SARM1 TIR NADase inhibitors, cell lysate, NAD-Glo luminescence (AID 1508614;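 active = compound whose remaining NAD level is above about 45 nM, limit read from the data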;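 note: higher remaining NAD means stronger inhibition of SARM1 NADase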). Particulars: SAM-TIR HEK293T lysate NADase, at 1 µM, stronger effect = higher value.
Assay [9] is described as follows: modifiers of HSF1 nuclear foci, imaging, Selleck Cancer Library (AID 1347162; in the data active = plate-normalised HSF1 focus index below about 0.46). Particulars: human cells, at 10 µM; SSMD: measured here: HSF1 foci SSMD mean; cell count: measured here: cell number; plate-normalised HSF1 focus index: stronger effect = lower value.
A short description of assay [10]: viability rescue of complex I mutant cybrids, primary screen, cell-based, galactose medium, ATP luminescence (AID 1645843;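 active = z-score of at least 1.8 in each of two replicates, scored against plate mean and spread of sample wells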;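 note: positive z means more ATP and so rescue of galactose-driven cybrid death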). Particulars: complex I mutant cybrid cells, 72 h, stronger effect = higher value.
Assay [11] can be described thus: LFS_MB_P medulloblastoma growth inhibition, cell-based, chromothripsis tumors, cisplatin or BGB combos (AID 1671449).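 Note: cells exposed for 96 hours; 0% = vehicle DMSO and 100% = killing by high DMSO.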 Particulars: LFS_MB_P medulloblastoma cells.
Assay [12] is described as follows: HDN33 neuroblastoma growth inhibition, cell-based, chromothripsis tumors, cisplatin or BGB combos (AID 1671450).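 Note: cells exposed to compound for four days; 0% = vehicle DMSO and 100% = cell killing by high DMSO.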 Particulars: HDN33 neuroblastoma cells, stronger effect = higher value.
A short description of assay [13]: ICB984 medulloblastoma cell growth inhibition, synergistic combos for chromothripsis tumors, cisplatin or BGB combos (AID 1671451; call rule not given here;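 note: cells exposed for 96 hours before readout; 0% = vehicle DMSO and 100% = killing by high DMSO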). The conditions noted are these: ICB984 medulloblastoma cells, drug combinations, stronger effect = higher value.
The nature of assay [14]: LFS_MB_1R medulloblastoma cell growth inhibition, synergistic combos for chromothripsis tumors, cisplatin or BGB combos (AID 1671452).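 Note: cells exposed for 96 hours before readout.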 The conditions noted are these: LFS_MB_1R medulloblastoma cells, stronger effect = higher value.
Assay [15] can be described thus: HTB85 osteosarcoma cell growth inhibition, synergistic combos for chromothripsis tumors, BGB or cisplatin IC20 combos (AID 1671453).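 Note: cells exposed for 96 hours before readout; 0% = vehicle DMSO and 100% = high DMSO killing control.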 The conditions noted are these: HTB85 osteosarcoma cells, drug combinations, stronger effect = higher value.
Assay [16] can be described thus: CRL2098 osteosarcoma cell growth inhibition, synergistic combos for chromothripsis tumors, BGB or cisplatin IC20 combos (AID 1671454).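 Note: cells exposed for 96 h before readout; 0% = vehicle DMSO and 100% = killing by high DMSO.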 Particulars: CRL2098 osteosarcoma cells, drug combinations, stronger effect = higher value.
Assay [17] in a line: HD-MB03 medulloblastoma cell growth inhibition, synergistic combos for chromothripsis tumors, BGB or cisplatin IC20 combos (AID 1671455; in the data active = inhibition above about 83%;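 note: 0% = vehicle DMSO and 100% = high DMSO as cytotoxic control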). The conditions noted are these: HD-MB03 medulloblastoma cells, stronger effect = higher value.
Setting [18] is: stronger effect = lower value, cell number ratio, induced over uninduced.
[19] abbreviates: measured here: relative caspase fold change +Dox/-Dox.
The mark [20] stands for this setting: measured here: total cells with miR-34 induction, stronger effect = lower value.
Where [21] appears, read: measured here: total cells without miR-34 induction.
The mark [22] stands for this setting: MELAS cybrid survival, CellTiter-Glo 48 h, stronger effect = higher value.
Where [23] appears, read: Rieske KO mouse fibroblast survival, CellTiter-Glo 72 h.
[24] abbreviates: measured here: combination with BGB IC40, at 0.05 µM.

Where “and” joins values, the source holds several entries; their conditions need not be identical. Identical values can stand only once. Records with an inconclusive call do not appear. The source holds several records for some structures; these can differ, active in one and inactive in another. Calls of active or inactive are those of the source. Cut-off read from the data, not from the text of the source, unless noted: active = inhibition above about 80%; inactive = the rest.

Sequence of NAD(+) hydrolase SARM1 (Homo sapiens) (Q6SZW1 whole entry, looked up): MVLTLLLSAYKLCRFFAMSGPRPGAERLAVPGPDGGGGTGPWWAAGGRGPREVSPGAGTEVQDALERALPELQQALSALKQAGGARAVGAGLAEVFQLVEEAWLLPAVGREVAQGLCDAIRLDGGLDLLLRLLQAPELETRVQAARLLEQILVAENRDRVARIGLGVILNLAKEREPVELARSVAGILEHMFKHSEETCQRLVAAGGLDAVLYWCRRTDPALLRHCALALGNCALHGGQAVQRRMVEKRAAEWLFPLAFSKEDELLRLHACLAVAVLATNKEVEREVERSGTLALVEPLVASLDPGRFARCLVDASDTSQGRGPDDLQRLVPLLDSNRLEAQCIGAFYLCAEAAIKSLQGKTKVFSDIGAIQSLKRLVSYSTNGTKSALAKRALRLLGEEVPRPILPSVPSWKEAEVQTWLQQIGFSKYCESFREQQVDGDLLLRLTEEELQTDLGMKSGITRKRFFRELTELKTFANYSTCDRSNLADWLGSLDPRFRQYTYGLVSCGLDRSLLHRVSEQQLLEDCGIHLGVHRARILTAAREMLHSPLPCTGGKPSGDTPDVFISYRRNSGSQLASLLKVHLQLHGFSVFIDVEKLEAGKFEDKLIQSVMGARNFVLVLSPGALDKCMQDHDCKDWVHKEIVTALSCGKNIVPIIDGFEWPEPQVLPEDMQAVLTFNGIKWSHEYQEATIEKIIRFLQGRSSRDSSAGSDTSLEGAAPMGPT
Sequence of Mitogen-activated protein kinase 7 (Homo sapiens) (Q13164 whole entry, looked up, the tested form may be a part): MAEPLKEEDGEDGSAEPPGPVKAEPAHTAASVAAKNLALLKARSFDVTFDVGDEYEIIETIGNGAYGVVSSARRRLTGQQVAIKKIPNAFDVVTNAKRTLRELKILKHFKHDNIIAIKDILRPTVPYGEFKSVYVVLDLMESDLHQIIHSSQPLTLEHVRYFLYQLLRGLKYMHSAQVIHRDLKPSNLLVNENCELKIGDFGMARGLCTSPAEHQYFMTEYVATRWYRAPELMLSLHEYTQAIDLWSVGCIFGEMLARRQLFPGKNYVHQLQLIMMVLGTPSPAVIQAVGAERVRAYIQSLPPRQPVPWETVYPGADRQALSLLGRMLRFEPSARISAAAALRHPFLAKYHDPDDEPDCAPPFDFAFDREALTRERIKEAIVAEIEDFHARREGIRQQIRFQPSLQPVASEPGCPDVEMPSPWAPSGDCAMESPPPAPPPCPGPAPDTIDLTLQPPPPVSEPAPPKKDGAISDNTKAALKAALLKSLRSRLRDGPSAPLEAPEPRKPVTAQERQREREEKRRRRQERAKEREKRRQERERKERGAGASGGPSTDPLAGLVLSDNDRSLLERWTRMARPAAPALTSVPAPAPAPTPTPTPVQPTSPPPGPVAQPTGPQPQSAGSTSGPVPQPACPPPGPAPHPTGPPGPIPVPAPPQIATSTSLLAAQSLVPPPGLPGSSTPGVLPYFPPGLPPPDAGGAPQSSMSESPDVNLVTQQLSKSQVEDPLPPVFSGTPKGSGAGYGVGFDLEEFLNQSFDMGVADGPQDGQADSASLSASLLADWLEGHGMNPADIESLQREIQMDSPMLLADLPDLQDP

What is called AC50 is the concentration giving half of the maximal activity seen. As to `COc1ccc2cc3[n+](cc2c1OC)CCc1cc2c(cc1-3)OCO2`, the AC50 in assay [1] is 18.6 µM (active); in assay [2], 23.5 µM (active); in assay [3] it was 18.6 µM (active). Moreover, the fold change is 0.92 (inactive) and 0.934 (inactive) in assay [4] (setting [18]); 1.68 and 1.22 in assay [4] (setting [19]). Also, the cell count in assay [4] (setting [20]) is 5700 and 4440; in [4] (setting [21]), 6200 and 4750. For the same compound, the values for the z-score in assay [5] (setting [22]) and in assay [5] (setting [23]) were 0.0209 (inactive) and 0.259, respectively. The luciferase signal in assay [6] is 64 AU (inactive).

With `COc1ccc2nc(S(=O)Cc3ncc(C)c(OC)c3C)[nH]c2c1` (stereo not drawn), the call in [1], in [2], in assay [3] and in assay [7] was inactive. In addition, the remaining NAD in assay [8] was 10 nM (inactive). Besides, the luciferase signal in [6] was 68 AU (inactive).

One may read the inhibition as the drop in the measured response relative to a control, in per cent. In the case of `CNNCc1ccc(C(=O)NC(C)C)cc1`, the compound was called inactive in assay [1], in assay [3] and in assay [7]. The fold change in [4] (setting [18]) is 0.927 (inactive) and 0.93 (inactive) and 0.882 (inactive); in [4] (setting [19]), 0.658 and 1.32 and 1.82. Further, the cell count was 8930 and 9660 and 9580 in assay [4] (setting [20]); 9640 and 10400 and 10900 in assay [4] (setting [21]); 7850 in [9]. The compound further registered an SSMD in assay [9] of 2.76. Moreover, the plate-normalised HSF1 focus index in assay [9] was 1.17 (inactive). Besides, the z-score in [5] (setting [22]) was -0.384 (inactive) and 0.576 (inactive); in [5] (setting [23]) it was -1.08 and 0.362; in assay [10], -0.975 (inactive) and 0.615 (inactive). In addition, in assay [8], the remaining NAD was 10 nM (inactive). Further, the inhibition in assay [11] (at 0.5 µM, stronger effect = higher value) is -4.96% (inactive) and -7.28% (inactive); in assay [11] (measured here: combination with BGB IC20, at 0.005 µM), 0.865% and -3.27%; in assay [11] (measured here: combination with BGB IC40, at 0.005 µM) it was 4.15% and 7.38%; in assay [11] (setting [24]) it was -4.16% and -2.23%; in [11] (measured here: combination with cisplatin, at 0.5 µM, stronger effect = higher value) it was -13.4% and -33.1%; in [11] (measured here: combination with cisplatin, at 5 µM, stronger effect = higher value), 33.1% and 11.1%. The inhibition in assay [12] (BGB combo, at 5 µM) was 11.7% and 16.1%; in assay [12] (at 0.5 µM), 10.7% (inactive) and 6.09% (inactive); in [12] (cisplatin combo, at 5 µM), 11.5% and 15.1%; in assay [12] (measured here: with BGB IC20 combination, at 0.5 µM), 8.82% and -6.43%; in assay [12] (measured here: with cisplatin IC20 combination, at 0.5 µM), 7.54% and 20.8%; in assay [12] (single agent, at 5 µM) it was 17.8% and 2.31%. Besides, the inhibition in assay [13] (BGB IC20 combo, at 0.005 µM) is 9.83% and 1.87%; in assay [13] (BGB IC40 combo, at 0.005 µM) it was -24.6% and -19.9%; in assay [13] (BGB IC40 combo, at 0.05 µM), -27.1% and 7.42%; in assay [13] (at 0.5 µM) it was -17.4% (inactive) and -14% (inactive); in [13] (cisplatin combo, at 0.05 µM), -31.7% and 4.83%; in [13] (cisplatin combo, at 0.5 µM) it was -11.9% and -3.72%. Also, the inhibition was 2.16% and -28.3% in assay [13] (cisplatin combo, at 5 µM); 3.31% and -11.8% in [13] (measured here: 5 uM single agent, at 5 µM); 9.11% (inactive) and -17.9% (inactive) in assay [14] (at 0.5 µM); 11.1% and -7.89% in assay [14] (setting [24]); 9.64% and -15.3% in assay [14] (measured here: combination with cisplatin, at 0.5 µM); -32.2% and -1.85% in [14] (measured here: combination with cisplatin, at 5 µM). The inhibition was -1.94% (inactive) and -4.22% (inactive) in [15] (at 0.5 µM); 2.72% and -14.1% in assay [15] (measured here: with BGB IC20, at 0.5 µM); 4.14% and -30.2% in [15] (measured here: with BGB IC20, at 5 µM); -5.46% and -13.6% in assay [15] (measured here: with cisplatin IC20, at 0.5 µM); -7.6% and -38.8% in [15] (measured here: with cisplatin IC20, at 5 µM); 3.42% and -2.23% in assay [15] (single agent, at 5 µM). Moreover, the inhibition in assay [16] (at 0.5 µM) is 3.58% (inactive) and -35.9% (inactive); in [16] (measured here: combination with BGB at IC20, at 0.5 µM), -18.3% and -64.1%; in [16] (measured here: combination with cisplatin at IC20, at 0.5 µM), -1.94% and -14.9%; in [17] (at 0.5 µM) it was 1.99% (inactive) and 3.37% (inactive); in assay [17] (measured here: combo with BGB at IC20, at 0.5 µM) it was -4.48% and 4.11%; in assay [17] (measured here: combo with cisplatin at IC20, at 0.5 µM), 6.48% and 0.786%.

On to `C#C[C@]1(O)CC[C@H]2[C@@H]3CCc4cc(O)ccc4[C@H]3CC[C@@]21C`, for which the AC50 in [1] is 13.2 µM (active). Further, in [2], the outcome was inactive. The z-score is 1.16 (inactive) in assay [5] (setting [22]) and 0.428 in [5] (setting [23]). In assay [8], the remaining NAD is 10 nM (inactive). The luciferase signal in assay [6] is 76 AU (inactive).

For `COc1ccc(C(=O)CC(=O)c2ccc(C(C)(C)C)cc2)cc1`, the result in assay [1], in [3] and in [7] was inactive. Further, the fold change was 0.967 (inactive) and 0.867 (inactive) in assay [4] (setting [18]); 0.938 and 3.78 in assay [4] (setting [19]). Further, the cell count was 7480 and 11300 in [4] (setting [20]); 7740 and 13000 in [4] (setting [21]). In addition, the z-score in assay [5] (setting [22]) was -0.399 (inactive) and 2 (active); in [5] (setting [23]), 0.325 and 0.254. Further, the remaining NAD in assay [8] was 10 nM (inactive). The luciferase signal in assay [6] was 44 AU (inactive).
